Screening results as filed in PubChem BioAssay.
ERp5 block: ERp5 (human) disulfide isomerase inhibition; Q15084; 0.05% of 350,000 active; inhibition, % at 9.99 µM; ERp5 insulin aggregation, absorbance 650 nm, 90 min;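 active means mean replicate inhibition above about 25%, with every replicate also reaching it, limit read from the data, passing the limit was not always enough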
DENV2 CPE: protects cells from dengue virus 2 cytopathic effect | DENV2-infected cells, cytopathic effect rescue, plate reader | 1.7% of 350,000 active | CPE inhibition, % at 9.99 µM; in the data active means CPE inhibition above about 20%, passing the limit was not always enough; tested in BHK-21 cells;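 further: 0% = median of neutral control wells and 100% = median of positive control wells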
SIRT5 inh: inhibitors of human sirtuin-5 desuccinylase; Q9NXA8; Purified SirT5, succinyl-peptide AMC, trypsin-coupled fluorescence; inhibition, % at 15 µM; 1.1% of 330,000 active; in the data active means inhibition above about 15%
Target sequence (Q9NXA8 whole entry, looked up): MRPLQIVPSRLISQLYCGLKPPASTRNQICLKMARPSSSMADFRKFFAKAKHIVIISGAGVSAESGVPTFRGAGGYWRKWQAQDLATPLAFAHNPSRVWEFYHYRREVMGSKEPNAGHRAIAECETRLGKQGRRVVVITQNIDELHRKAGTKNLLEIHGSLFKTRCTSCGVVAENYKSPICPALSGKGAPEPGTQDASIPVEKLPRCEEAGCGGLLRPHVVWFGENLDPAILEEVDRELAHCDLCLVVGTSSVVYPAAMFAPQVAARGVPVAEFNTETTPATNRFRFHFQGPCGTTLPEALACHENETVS
* marks the source's active call; other numbers are inactive results; / = not tested or not shown. Hits are enriched below; roughly 2.3% of the tested compounds scored in any of these assays.

SMILES	ERp5 block	DENV2 CPE	SIRT5 inh
C[C@@H]1CCCCO[C@H](CN(C)Cc2ccc(C(F)(F)F)cc2)[C@H](C)CN([C@H](C)CO)C(=O)c2cc(NS(=O)(=O)c3ccc(F)cc3)ccc2O1	1	30*	17*
C[C@@H]1CN([C@@H](C)CO)S(=O)(=O)c2ccc(C#CC3CC3)cc2O[C@@H]1CN(C)C(=O)c1ccccn1	-1	-2	-3
CC(=O)NCCCC[C@@H]1NC(=O)[C@@H]2C[C@H](C(=O)O)[C@H](c3ccc(O)cc3)N2C1=O	1	5	-2
C[C@@H]1CCCCO[C@H](CN(C)Cc2ccc(C(F)(F)F)cc2)[C@H](C)CN([C@@H](C)CO)C(=O)c2cc(NS(=O)(=O)c3ccc(F)cc3)ccc2O1	-4	7	0
C[C@@H]1CCCCO[C@H](CN(C)C(=O)c2ccncc2)[C@@H](C)CN([C@@H](C)CO)C(=O)c2cc(NS(C)(=O)=O)ccc2O1	-1	-2	1
COc1ccc(S(=O)(=O)Nc2ccc3c(c2)C(=O)N([C@@H](C)CO)C[C@H](C)[C@H](CN(C)C(=O)Nc2ccc(C(F)(F)F)cc2)OCCCC[C@H](C)O3)cc1	4	109*	9
COc1ccccc1CN1[C@H](CO)[C@@H](c2ccccc2)C12CN(C(=O)c1ccccn1)C2	-10	89*	-1
CN(C)c1ccc2c(c1)[C@@H]1C[C@@H](CC(=O)NCc3ccccc3)O[C@H](CO)[C@@H]1O2	-2	3	20*
C[C@H](CO)N1C[C@H](C)[C@@H](CN(C)Cc2ccc(Cl)c(Cl)c2)Oc2ccc(N(C)C)cc2CC1=O	1	9	1
CCC(=O)N1CC2(C1)[C@H](c1ccccc1)[C@H](CO)N2Cc1ccccc1OC	-1	-10	23*
C[C@@H]1CCCCO[C@H](CN(C)S(=O)(=O)c2ccc(F)cc2)[C@@H](C)CN([C@@H](C)CO)C(=O)c2cc(NS(=O)(=O)c3ccc(Cl)cc3)ccc2O1	-3	13	17*
C[C@@H]1CCCCO[C@@H](CN(C)C(=O)Nc2ccc(F)cc2)[C@H](C)CN([C@H](C)CO)C(=O)c2cc(NC(=O)Nc3ccc(F)cc3)ccc2O1	0	65*	3
CO[C@@H]1CN(C)C(=O)c2ccc(NS(C)(=O)=O)cc2OC[C@@H](C)N(S(=O)(=O)CC(F)(F)F)C[C@H]1C	7	2	0
C[C@@H]1CCCCO[C@H](CN(C)CC2CC2)[C@@H](C)CN([C@@H](C)CO)C(=O)c2cc(NS(=O)(=O)c3cccs3)ccc2O1	/	-5	/
C[C@@H]1CN([C@H](C)CO)C(=O)c2cc(NS(=O)(=O)c3cn(C)cn3)ccc2O[C@@H](C)CCCCO[C@@H]1CN(C)C(=O)c1ccncc1	/	-9	-3
COc1ccc(NC(=O)N(C)C[C@@H]2OCCCC[C@@H](C)Oc3ccc(NC(=O)Nc4ccc(F)cc4)cc3C(=O)N([C@H](C)CO)C[C@@H]2C)cc1	-7	-7	18*
C[C@@H]1CCCCO[C@@H](CN(C)Cc2ccc(C(F)(F)F)cc2)[C@H](C)CN([C@H](C)CO)C(=O)c2cc(NS(=O)(=O)c3ccccc3)ccc2O1	0	1	18*
CC(C)CC#Cc1ccc2c(c1)O[C@@H](CN(C)C(=O)Nc1ccccc1)[C@H](C)CN([C@H](C)CO)S2(=O)=O	4	1	3
COc1ccc(NC(=O)Nc2ccc3c(c2)C(=O)N([C@@H](C)CO)C[C@H](C)[C@H](CN(C)C(=O)Nc2ccc4c(c2)OCO4)OCCCC[C@H](C)O3)cc1	3	-1	0
CC(=O)N1[C@H](CO)[C@H](c2ccc(-c3ccc(C#N)cc3)cc2)C12CN(C(=O)C1CC1)C2	4	62*	5
C[C@@H]1CN([C@@H](C)CO)C(=O)c2cc(NS(=O)(=O)c3ccc(F)cc3)ccc2O[C@@H](C)CCCCO[C@@H]1CN(C)Cc1ccc(C(F)(F)F)cc1	-2	3	-3
C[C@@H]1CCCCO[C@H](CN(C)S(=O)(=O)c2ccc(Cl)cc2)[C@H](C)CN([C@@H](C)CO)C(=O)c2cc(NS(=O)(=O)c3ccc(F)cc3)ccc2O1	-3	-11	22*
C[C@@H]1CN([C@@H](C)CO)C(=O)c2cc(NS(C)(=O)=O)ccc2O[C@@H](C)CCCCO[C@H]1CN(C)C(=O)c1ccncc1	1	69*	1
COc1ccc2c(c1)C(=O)O[C@@H](c1ccccc1)C[C@@H](O)C(=O)CC2	4	33*	20*
Cc1ccccc1S(=O)(=O)N1CC(=O)N2[C@H](CO)[C@@H](c3ccc(C#CCN(C)C)cc3)[C@@H]2C1	-10	34*	-2
